# A selection: hits, their analogues and other compounds. The true share with any hit is near 21%.
# Pf growth 48h = P. falciparum growth inhibition at 48 hours (one generation); 5.9% of 310,000 active; AID 504832; P. falciparum luciferase growth in erythrocytes, 48 h; Potency, µM (series often up to 28.7 µM), for the others: at the top dose activity change, negative = inhibition, hits mostly inhibitors; note: potency is the fitted concentration of half-maximal effect; % is set by controls: 0 for no effect and ±100 for the full control effect
#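 Luciferase-expressing P. falciparum in infected erythrocytes (2% hematocrit, 0.1% parasitemia final) in RPMI 1640/0.5% Albumax were exposed to compound for 48 hours at 37 C, 5% CO2; growth read as luminescence.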
# Shiga inhibitor = blocks Shiga toxin action in Vero cells; Vero cells, Shiga toxin protein synthesis inhibition reporter; inhibition, % at 38.7 µM; 9.2% of 290,000 active; AID 2315; in the data active = inhibition mostly above about 28%, no sharp cut-off; inactive = mostly below about 43%; note: 0% is about no effect
# FBPA Giardia inh = Giardia lamblia aldolase inhibition. A8B2U2. purified Giardia FBPA. Potency, µM (series often up to 59.6 µM), inactives show top-dose activity, negative = inhibition, actives largely listed as inhibitors. 0.71% of 290,000 active. AID 2451; note: potency is the fitted concentration of half-maximal effect; % is set by controls: 0 for no effect and ±100 for the full control effect; nearly all actives have a fitted effect of over 55% in size
# Target sequence (A8B2U2 whole entry, looked up): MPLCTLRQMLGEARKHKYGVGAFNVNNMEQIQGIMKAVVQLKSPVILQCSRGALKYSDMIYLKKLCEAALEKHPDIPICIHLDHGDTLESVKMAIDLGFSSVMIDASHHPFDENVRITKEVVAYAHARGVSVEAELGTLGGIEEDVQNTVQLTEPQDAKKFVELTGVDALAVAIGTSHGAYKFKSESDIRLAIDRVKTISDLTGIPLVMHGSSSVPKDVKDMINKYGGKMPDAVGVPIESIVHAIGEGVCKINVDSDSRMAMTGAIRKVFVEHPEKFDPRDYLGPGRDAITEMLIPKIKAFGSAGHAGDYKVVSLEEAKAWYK
#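 Giardia FBPA (40 nM reagent) was preincubated 10 min at RT with compound (up to 57.5 uM final), then substrate plus GAPDH/TPI/NAD/arsenate coupling system with diaphorase/resazurin was added; resorufin fluorescence (525/598 nm) was read after 20 min.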
# Pf growth 96h = P. falciparum growth inhibition at 96 hour, primary screen for plastid delayed-death inhibitors; P. falciparum luciferase reporter growth, 96 h; Potency, µM (top dose mostly 28.7 µM), for inactives: at the highest dose activity change, negative = inhibition, most hits filed as inhibitors; 6.9% of 320,000 active; AID 504834; note: potency is the fitted concentration of half-maximal effect; % is set by controls: 0 for no effect and ±100 for the full control effect
#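 P. falciparum expressing integrated firefly luciferase, in erythrocytes at 2% hematocrit, 0.05% parasitemia, incubated with compounds 96 h at 37 C, 5% CO2. Growth inhibition read as loss of luminescence; two-generation exposure targets delayed-death apicoplast inhibitors.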
# Cycloheximide cs = counter-screen for Shiga toxin inhibitors: cycloheximide protein synthesis inhibition; cell reporter, cycloheximide protein synthesis inhibition counterscreen; AID 2314; 12% of 300,000 active; max response, %; in the data active = max response mostly above about 13%, no sharp cut-off; inactive = mostly below about 14%; note: read at 38.3 µM for the half of the compounds with a filed dose; 0% is about no effect
# NS1 function inh = blocks influenza NS1 protein function | Potency, µM (series often up to 46.1 µM), inactives show at the highest dose activity, positive = more growth | 0.4% of 270,000 active; calls by dose curve; note: potency is the fitted concentration of half-maximal effect; actives are rising curves; nearly all actives have a fitted effect of over 50% in size
#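 Recovery from NS1-induced slow growth read by OD600 in budding yeast switched to galactose assay medium (pH 6.0, -URA) at 1:100 dilution. Compound 23 nl per well; the matching strain lacking NS1 serves as control.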
# * = called active by the depositor; i = inactive; ? = inconclusive; . = not tested or not shown; [ ] = remark or other dose. Unless noted, calls come from the whole dose curve; as a rule, active = well fitted curve in the direction sought with a large enough effect; inconclusive = small, poorly fitted or top-dose-only effect, or another doubt; inactive = no such curve, though single readings can be large; an effect the other way counts as inactive or inconclusive.
SMILES,Pf growth 48h,Shiga inhibitor,FBPA Giardia inh,Pf growth 96h,Cycloheximide cs,NS1 function inh
CCOc1ccc(C(=O)NCC(=O)N2CCN(c3ccccc3O)CC2)cc1,?,-3.7,-1.1%,-23.1%,-0.8,6.7%
O=C(NCCCN1CCCC1=O)Nc1ccc(F)c(Cl)c1,31.8%,46.9,.,85.7%,46.7*,2.2%
C(=N\Nc1nc2ccccc2[nH]1)/c1cccc2nccnc12,?,29.0,-7.3%,?,31.2*,-3.0%
O=C(Cn1cnc2cc([N+](=O)[O-])ccc2c1=O)NC(c1ccccc1)c1ccccc1,-27.3%,-15.5,0.6%,?,-0.6,20.8%
CC1(O)N(CCC(=O)Nc2cccc(F)c2)C(=O)OC12CCCCC2 (stereo not drawn),?,9.0,-12.5%,?,3.7,.
S=C(Nc1ccc(Cl)cc1)c1nc2ccccc2[nH]1,-42.1%,65.9*,?,?,59.3*,-49.6%
CO/N=C/CC(=O)c1cnc(-c2ccc(Cl)cc2)s1,?,72.9*,-11.4%,-1.9%,21.9*,.
COc1ccc(C(c2nnnn2CS(=O)(=O)c2ccc(C)cc2)N2CCN(c3ncccn3)CC2)cc1 (stereo not drawn),9.28µM*,14.9,-10.9%,?,-2.9,11.6%
O=C(NCc1ccccc1)C1CCCN(S(=O)(=O)c2ccc(Br)cc2)C1 (stereo not drawn),-30.4%,8.1,.,0.294µM*,-0.9,2.4%
COc1ccc(CCNC(=O)c2cccc(Br)c2)cc1OC,14.6%,-11.6,11.6%,-18.1%,-1.3,0.4%
O=C1CCCN1c1cccc(Br)c1,26.9%,14.9,3.9%,-20.4%,0.6,5.0%
CCCCCCCC1=Cc2ccc(F)cc2C(C(C(C)=O)C(=O)OC)N1C(=O)OC (stereo not drawn),.,.,1.3%,.,.,.
C=C1CC[C@H](O)C/C1=C/C=C1\CCC[C@]2(C)[C@@H]([C@H](C)CC[C@@H](O)C(C)(C)O)CC[C@@H]12,?,.,4.5%,?,.,.
Cc1ccc(C(C)C)c(OCC(=O)NNC(=O)CC2OC(=O)c3ccccc32)c1 (stereo not drawn),-7.9%,.,.,6.0%,.,.
COC1=C(C(=O)c2ccccc2)C(=O)C2(CC=C(C)C)C[C@H](C(=O)OCC(F)(F)F)C(C)(C)[C@@]1(CC=C(C)C)C2=O (tested in a mixture with another compound),.,.,-1.9%,.,.,.
COc1cccc(-c2ccc3ncnc(NCc4cnc(C)cn4)c3c2)c1,.,.,7.1%,.,.,.
Cc1ccc(NC(=O)c2cc(N(C)C)ccc2[P+](=O)O)cc1,86.5%,104.8*,15.4%,-11.7%,83.7*,4.9%
COc1ccc(N2CCN(Cc3nc4ccccc4[nH]3)CC2)cc1,-6.7%,38.3,4.0%,-29.9%,1.5,-12.9%
CC(=O)c1ccc(S(=O)(=O)Nc2cccc(-c3ccc4nncn4n3)c2)cc1,?,-7.1,8.3%,-26.1%,-4.8,7.2%
Cc1noc(N)c1C(=O)Nc1ccc(F)c(Cl)c1,2.33µM*,1.9,4.3%,80.9%,-0.7,-7.3%
O=C(O)C1CC(c2cccc(Br)c2)=NO1 (stereo not drawn),2.9%,-4.0,11.6%,.,-3.8,-1.5%
Cc1cccc(-c2nnc(SCC(=O)N3CCCC3)o2)c1,108.2%,92.5*,6.7%,-10.5%,19.1*,-0.8%
O=C1CSC(c2cn(-c3ccccc3)nc2-c2ccccc2)N1Cc1ccco1 (stereo not drawn),13.1µM*,35.4,-5.9%,2.94µM*,19.3*,-58.2%
Cc1c(NC(=O)c2ccc(COc3ccc4ccccc4c3)o2)c(=O)n(-c2ccccc2)n1C,?,91.2*,-1.1%,14.8%,30.7*,-5.8%
Cc1c(NC(=O)Cn2cnc3c(=O)n(C)c(=O)n(C)c32)cccc1-c1nc2ccccc2o1,.,.,.,.,.,23.4%
O=C(COc1cc(Cl)c(Cl)cc1Cl)N1CCN(c2ccccn2)CC1,6.0%[5.75 µM],-4.3,-1.8%,-2.7%,1.6,.
CCOC(=O)[C@H]1[C@H]2COc3cc(OC)ccc3[C@@H]2N2C(=O)c3cc(OC)ccc3NC(=O)[C@@]12C,1.31µM*,.,.,6.57µM*,.,.
CCn1c(SCC(=O)c2ccc(F)cc2)nnc1-c1ccoc1C,20.6%,39.6,-6.5%,23.0%,30.3*,?
CCOC(=O)/C(N=Nc1c(C)n(C)n(-c2ccccc2)c1=O)=C(\C)O,5.8%,-15.4,3.7%,10.5%,-4.5,4.5%
